TDP1 cell CPT: DT40-hTDP1 cell growth loss with CPT. 420,000 compounds, 12% hits. chicken DT40 Tdp1-/-;hTDP1 cells + 20 nM CPT, ATP luminescence, 48 h. Potency, µM (doses to about 46.2 µM), for the others: top-dose activity change, negative = growth inhibition, actives largely listed as inhibitors; note: potency is the fitted concentration of half-maximal effect; nearly all actives have a fitted effect of over 55% in size
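Cell growth measured by CellTiter-Glo luminescence after a minimum 48 h, 37 C compound exposure with 20 nM CPT in Tdp1-knockout DT40 cells stably expressing hTDP1, seeded 400/well; qHTS titration format.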
Six1-Eya2 blk: inhibitors of human Six1/Eya2 interaction. AlphaScreen GST-Six1/His-Eya2 binding, biochemical; active compounds read low. activity change, % (concentration not given with the values). 360,000 compounds, 0.56% hits; in the data active = activity change below about -65%; inconclusive = mostly about -30% to -63%
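GST-Six1 + His-Eya2 (5X stock: 250/500 nM); Tris pH 8.0, 300 mM NaCl, 0.05% BSA, 0.02% Tween 20; GSH donor/Ni acceptor beads; 1 h 37 °C dark; AlphaScreen readout.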
IL1B secr inh: blocks inflammasome-driven IL-1 beta release | activity change, % at 57.5 µM | THP-1 LPS/ATP IL-1B secretion, AlphaLISA, 16 h; active compounds read low | 360,000 compounds, 4.7% hits; in the data active = activity change below about -50%; inconclusive = mostly about -30% to -49%
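THP-1 cells pretreated 1 hr with compounds (up to 57.5 uM final), then stimulated with LPS (250 ng/mL final) plus ATP (1.25 mM final); secreted IL-1B measured by AlphaLISA after 16 hr, decreased signal indicating inhibition.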
TDP1 cell noCPT: qHTS for Inhibitors of human tyrosyl-DNA phosphodiesterase 1 (TDP1): qHTS in cells in absence of CPT; Potency, µM (highest dose often 46.2 µM), inactives show at the top dose activity change, negative = growth inhibition, most hits filed as inhibitors; 420,000 compounds, 15% hits; DT40 Tdp1-/- hTDP1 cells, no CPT, ATP luminescence, 48 h; note: potency is the fitted concentration of half-maximal effect; nearly all actives have a fitted effect of over 55% in size
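Growth kinetics read by CellTiter-Glo luminescence after ≥48 hr at 37 °C. Cells: DT40 Tdp1-/- stably carrying human TDP1, 400 per well, compound exposure in the absence of CPT (DMSO vehicle).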
TDP1 block: TDP1 (human) enzyme inhibition. AID 485290. Q9NUW8. recombinant TDP1, AlphaScreen DNA substrate cleavage. 350,000 compounds, 0.28% hits. Potency, µM (series often up to 130 µM), for the others: at the top dose activity change, negative = inhibition, usual class: inhibitors; note: potency is the fitted concentration of half-maximal effect; nearly all actives have a fitted effect of over 40% in size
Target sequence (Q9NUW8 whole entry, looked up): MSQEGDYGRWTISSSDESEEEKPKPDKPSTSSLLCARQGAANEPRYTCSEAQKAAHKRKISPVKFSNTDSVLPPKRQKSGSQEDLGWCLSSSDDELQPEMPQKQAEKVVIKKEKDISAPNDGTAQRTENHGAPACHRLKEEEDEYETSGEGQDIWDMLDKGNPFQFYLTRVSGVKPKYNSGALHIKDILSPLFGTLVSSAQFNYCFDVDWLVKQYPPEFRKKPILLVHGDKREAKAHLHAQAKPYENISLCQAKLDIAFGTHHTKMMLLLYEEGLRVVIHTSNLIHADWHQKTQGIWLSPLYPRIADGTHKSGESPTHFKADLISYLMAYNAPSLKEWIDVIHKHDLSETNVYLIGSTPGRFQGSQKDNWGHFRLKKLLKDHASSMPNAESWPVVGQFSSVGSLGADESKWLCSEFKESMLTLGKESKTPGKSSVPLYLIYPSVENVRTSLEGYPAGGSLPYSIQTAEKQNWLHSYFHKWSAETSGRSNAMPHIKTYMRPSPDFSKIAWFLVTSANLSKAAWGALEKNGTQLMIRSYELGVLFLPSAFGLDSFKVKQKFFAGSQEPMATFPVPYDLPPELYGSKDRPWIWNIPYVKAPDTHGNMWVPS
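Recombinant E. coli-expressed Tdp1 (1 nM) preincubated with compound 15 min at RT, then 5'-biotin/3'-phosphotyrosine-FITC DNA substrate (15 nM) added for 5 min. AlphaScreen beads (10 ug/ml) added, 10 min RT; tyrosine-FITC cleavage read as signal loss.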
CtBP-E1A blk: inhibitors of CtBP/E1A interaction; AlphaScreen GST-E1A/His-CtBP binding, 1536-well; active compounds read low; activity change, % (concentration not given with the values); 340,000 compounds, 0.49% hits; AID 651724; in the data active = activity change below about -65%; inconclusive = mostly about -30% to -63%
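Protein mix (5X: 125 nM each GST-E1A, His-CtBP) was incubated with pinned compound 2 h at 37 deg C in dark, in 50 mM Tris pH 8.0 buffer with 300 mM NaCl. Glutathione donor and nickel acceptor beads followed; AlphaScreen signal read after 1 h.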
Active calls of the source: *; ? = inconclusive; nt = no result shown; ! = a repeat was not active; [ ] = another dose, or the depositor's remark. Most compounds without a hit are left out; they make up all but 18% or so of the library. Unless noted, calls come from the whole dose curve; as a rule, active = well fitted curve in the direction sought with a large enough effect; inconclusive = small, poorly fitted or top-dose-only effect, or another doubt; inactive = no such curve, though single readings can be large; an effect the other way counts as inactive or inconclusive. % is set by controls: 0 for no effect and ±100 for the full control effect.

SMILES	TDP1 cell CPT	Six1-Eya2 blk	IL1B secr inh	TDP1 cell noCPT	TDP1 block	CtBP-E1A blk
CCOc1cc(/C=N/Nc2nc(N3CCCCC3)nc(N3CCCCC3)n2)ccc1OC(=O)c1ccco1	?	2.1	35.0	?	1.2%	nt
CCN(CC)c1ccc(S(=O)(=O)Nc2cc(Cl)ccc2Cl)cc1NC(=S)NC(=O)C1CCCC1	?	-20.6	-50.2*	?	11.0%	-2.2
CN(C)CCCN(C(=O)c1cccs1)c1nc2ccc(F)cc2s1	16.4µM*	nt	nt	?	0.0%	nt
Nc1nc(N)nc(-c2cc(C(F)(F)F)ccc2Cl)n1	?	1.9	35.7	-23.2%	-0.7%	8.9
COc1ccccc1N1CCN(C(=O)C2CCN(S(=O)(=O)c3ccccc3)CC2)CC1	-18.5%	-0.6	9.3	-18.8%	4.7%	5.2
COc1ccc(S(=O)(=O)N2CCc3ccccc32)cc1C(=O)NCCc1ccc(S(N)(=O)=O)cc1	-0.6%	5.2	-11.7	0.7%	0.9%	3.5
CC(CC(=O)Nc1nc2ccccc2[nH]1)c1ccccc1 (configuration not stated)	?	6.3	-13.9	?	7.0%	-1.8
C/C(=N\NC(=O)c1ccc(O)cc1)c1cccc(NC(=O)c2ccc(Cl)cc2)c1	?	-14.6	-96.5*	11.6µM*	nt	5.4
O=C(CSc1c2c(nc3ccccc13)CCC2)Nc1ccc(F)cc1	?	nt	nt	?	7.0%	nt
CCOC(=O)C1(CC/C(C)=N\NC(N)=O)CC(C)OC1=O (configuration not stated)	0.6%	3.6	11.1	-6.4%	8.1%	-3.9
COc1ccc(NS(=O)(=O)c2cccc(C(=O)NC3CCN(Cc4ccccc4)CC3)c2)cc1	14.6µM*	-0.9	-69.8*	?	7.2%	0.2
CCC1(c2ccccc2)NC(=O)N(CC(=O)Nc2cc(S(=O)(=O)N3CCCCCC3)ccc2OC)C1=O (configuration not stated)	16.4µM*	-10.3	-3.4	20.6µM*	-10.3%	-1.1
O=C(NC1C/C=C\C(c2ccccc2)N(c2ccccc2)C(=O)C1)OCC1c2ccccc2-c2ccccc21 (configuration not stated)	-82.1%	-13.6	?	0.164µM*	0.3%[56.1 µM]	-17.3
Cc1cc(C)nc(N/N=C/c2ccccc2)n1	-18.7%	1.8	10.0	-11.1%	7.1%	5.8
CCOC(=O)c1cc(-c2cccs2)nc2c1c(C)nn2-c1ccccn1	14.6µM*	-1.1	-79.1*	14.6µM*	-0.5%	2.9
CC(NC(=O)c1ccco1)c1nc(-c2ccc(Cl)cc2)no1 (configuration not stated)	?	-2.7	-6.6	20.6µM*	4.8%	0.4
Cc1cc(C)nc(N2CCC(C(=O)NCCc3ccc(Cl)cc3)CC2)n1	13µM*	5.9	0.0	?	-8.6%	?
CC(=O)Nc1c(Br)cc2c(c1Br)Cc1cc(Br)ccc1-2	-27.8%	-0.5	-15.0	13µM*	nt	2.3
COc1ccc(C2=Nc3ccccc3NC(c3cccs3)=N2)cc1	?	nt	nt	?	9.3%	nt
CCOC(=O)C(Cc1ccccc1)NC(=O)CCc1c(C)nc2nc(C)nn2c1C (configuration not stated)	?	0.0	?	23.1µM*!	2.3%	1.7
COc1ccc(C(=O)N/N=C(\Cc2ncc[nH]2)c2ccccc2)cc1	5.17µM*	?	42.3	2.91µM*	6.9%	1.4
CC(=O)NCCn1c(SCC(=O)NCc2ccco2)nc2ccccc2c1=O	-2.0%	0.9	-5.4	-5.7%	2.0%	-5.4
CCOC(=O)c1ccc(NC(=O)CCn2c(=O)c3cccn3c3ccccc32)cc1	?	nt	nt	-12.6%	2.6%	nt
Cn1c(=O)c2c(nc(SCc3ccc(C(=O)O)cc3)n2C)n(C)c1=O	8.2%	-6.3	10.8	-25.7%	nt	nt
CCc1ccc2c(c1)c(N=NC1=NC(=O)CS1)c(O)n2CC	?	4.5	-6.1	?	8.3%	1.4
SMILES	TDP1 cell CPT	Six1-Eya2 blk	IL1B secr inh	TDP1 cell noCPT	TDP1 block	CtBP-E1A blk
FC(F)(F)c1ccc(NC(=S)NC2CCCCC2)cc1	?	0.5	-99.7*	18.4µM*	2.7%	-1.3
Cc1cc(=O)n2nc(N3CCCC(C(=O)NCCCN4CCc5ccccc5C4)C3)sc2n1 (configuration not stated)	7.6%	-8.7	-7.7	-5.8%	0.0%	6.5
COc1ccccc1NC(=O)c1c(NCc2ccc(C)o2)sc2c1CCC(C)C2 (configuration not stated)	18.4µM*	nt	nt	?	7.6%	nt
CCOC(=O)c1cnc(=O)[nH]c1C	-6.8%	4.9	17.2	-4.5%	3.1%	2.3
COc1cccc(CN(C)C(=O)CNC(=O)c2cccs2)c1OC	4.2%	-0.4	3.5	-2.1%	nt	10.9
O=C(c1cnc2ccccn2c1=O)N1CCCc2ccccc21	-13.8%	4.8	9.3	-6.1%	-4.5%	7.8
CN1CCN(C(=O)CCCN2C(=O)/C(=C/c3cccc(Br)c3)SC2=S)CC1	-21.9%	-13.0	-100.1*	?	18.7%	-3.7
Nc1nc(N2CCCCC2)nc(N(c2ccccc2)c2ccccc2)n1	?	-2.8	1.4	?	4.3%	1.5
Cc1cc2nc(/C=C/c3cccnc3)[nH]c2cc1C	0.0184µM*	-3.9	6.5	0.0184µM*	nt	nt
CCC(=O)NC1=C(Nc2ccc(N)cc2)C(=O)c2ccccc2C1=O	?	?	-3.1	8.2µM*	nt	?
Cn1cc(CN2CCCC(C(=O)c3ccc(-c4ccccc4)cc3)C2)cn1 (configuration not stated)	-24.1%	1.1	-13.3	16.4µM*	6.0%	nt
C=CC[C@@H](CC(=O)NCCO)C(=O)N[C@@H](COC(=O)[C@@H](CC=C)CC(=O)OC(C)(C)C)Cc1ccccc1	?	3.1	-6.4	-27.1%	0.7%	-7.7
CCOC(=O)c1ccc(NC(=S)Nc2ccccn2)cc1	?	2.0	-0.9	14.6µM*	0.0%	-5.1
O=C(NCc1ccncc1)[C@@H]1CCCN1C(=O)[C@H]1CCCN1C(=O)c1cccs1	?	4.5	16.8	-29.0%	nt	7.6
CCCOc1ccc(/C=N/NC(=O)C2CCCN2S(=O)(=O)c2ccc(Cl)cc2)cc1 (configuration not stated)	16.4µM*	-14.9	-3.9	?	9.8%	-4.6
C=CCc1ccc(OCC(O)CN2CCN(Cc3ccc(Cl)cc3)CC2)c(OC)c1 (configuration not stated)	?	-23.4	?	20.6µM*	7.9%	-11.6
Cc1c(N)nc(C(CC(N)=O)NCC(N)C(N)=O)nc1C(=O)NC(C(=O)NC(C)C(O)C(C)C(=O)NC(C(=O)NCCc1nc(-c2nc(C(=O)NCCCN[C@@H](C)c3ccccc3)cs2)cs1)C(C)O)C(O[C@@H]1O[C@@H](CO)[C@@H](O)[C@H](O)[C@@H]1O[C@H]1O[C@H](CO)[C@@H](O)[C@H](OC(N)=O)[C@@H]1O)c1cnc[nH]1 (some centres not stated)	1.19µM*	nt	nt	1.68µM*	nt	nt
CC1Cc2cc(S(=O)(=O)N3CCC(C(=O)N4CCN(c5ccccc5F)CC4)CC3)ccc2N1C(=O)C1CC1 (configuration not stated)	?	-8.0	-51.5*	?	1.7%	-6.7
CC(Nc1nc(-c2cccnc2)nc2ccccc12)c1ccccc1 (configuration not stated)	?	-18.7	30.9	?	nt	-5.7
